# Results published in the supplement of paper PMC4022240.
# ± gives the standard deviation.
# T1: HaloTag-ATRX ADD domain (163-292)
# T1 chain: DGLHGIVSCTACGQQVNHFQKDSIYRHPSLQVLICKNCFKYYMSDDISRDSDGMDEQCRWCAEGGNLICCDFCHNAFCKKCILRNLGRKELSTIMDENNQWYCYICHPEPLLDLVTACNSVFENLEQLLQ
# How the values were obtained:
# Experiment in all cases: peptide microarray binding signal (635 nm), min-max normalized on array (fraction of array maximum); higher = stronger binding
# [1] = target: T1, HaloTag-ATRX ADD domain (163-292)
# Protocol: (§1)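 Histone 13-mer peptides were synthesized as cellulose conjugates with a C-terminal 20-atom PEG linker and printed in triplicate on nitrocellulose. The sequence given is the unmodified backbone; PTMs (Kme1/2/3, Kac, Sph/Tph, Rme/Rme2a/Rme2s, Rcit) are listed in the label and the 'peptide modifications' condition. Slides were probed at 4 °C for 1 h with biotin-labelled (HQ)5-HaloTag reader fusions (ATRX-ADD, ING2-PHD) then streptavidin-Alexa647, or with rabbit histone antibodies then anti-rabbit Alexa647. The mean 635 nm signal of the triplicate spots was scaled 0-1 between the lowest and highest values on each array.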
# [2] = target: HaloTag-ING2 PHD (mouse Ing2 200-280)
# Protocol: as §1
# [3] = target: anti-H3K4me3 antibody ab8580
# Protocol: as §1
# [4] = target: anti-H3K9me3 antibody ab8898
# Protocol: as §1
# [5] = peptide region: H3 1-13, peptide modifications: H3T3ph H3K9me3, binder concentration: 1:2,000 dilution
# [6] = peptide region: H3 1-13, peptide modifications: H3T3ph H3K9me3, binder concentration: 1:10,000 dilution
# [7] = peptide region: H3 5-17, peptide modifications: H3K9ac H3K14me1, binder concentration: 1:2,000 dilution
# [8] = peptide region: H3 5-17, peptide modifications: H3K9ac H3K14me1, binder concentration: 1:10,000 dilution
# [9] = peptide region: H3 1-13, peptide modifications: H3T3ph H3K4me3, binder concentration: 1:2,000 dilution
# [10] = peptide region: H3 1-13, peptide modifications: H3T3ph H3K4me3, binder concentration: 1:10,000 dilution
# [11] = peptide region: H3 1-13, peptide modifications: H3T3ph H3K9me1, binder concentration: 1:2,000 dilution
# [12] = peptide region: H3 1-13, peptide modifications: H3T3ph H3K9me1, binder concentration: 1:10,000 dilution
# [13] = peptide region: H3 1-13, peptide modifications: H3T6ph H3K9me3, binder concentration: 1:2,000 dilution
# [14] = peptide region: H3 1-13, peptide modifications: H3T6ph H3K9me3, binder concentration: 1:10,000 dilution
# [15] = peptide region: H3 1-13, peptide modifications: H3T6ph H3K9me1, binder concentration: 1:2,000 dilution
# [16] = peptide region: H3 1-13, peptide modifications: H3T6ph H3K9me1, binder concentration: 1:10,000 dilution
# [17] = peptide region: H3 5-17, peptide modifications: H3K9ac H3K14me2, binder concentration: 1:2,000 dilution
# [18] = peptide region: H3 5-17, peptide modifications: H3K9ac H3K14me2, binder concentration: 1:10,000 dilution
# [19] = peptide region: H3 1-13, peptide modifications: H3T6ph H3R8me1, binder concentration: 1:2,000 dilution
# [20] = peptide region: H3 1-13, peptide modifications: H3T6ph H3R8me1, binder concentration: 1:10,000 dilution
# [21] = peptide region: H3 1-13, peptide modifications: H3T6ph H3R8me2s, binder concentration: 1:2,000 dilution
# [22] = peptide region: H3 1-13, peptide modifications: H3T6ph H3R8me2s, binder concentration: 1:10,000 dilution
# [23] = peptide region: H3 5-17, peptide modifications: H3K9ac H3K14ac, binder concentration: 1:2,000 dilution
# [24] = peptide region: H3 5-17, peptide modifications: H3K9ac H3K14ac, binder concentration: 1:10,000 dilution
binder,measurement,setting,value
ARTKQTARKSTGG [H3 1-13 A R Tph K Q T A R Kme3 S T G G],peptide microarray binding signal,"[1]; peptide region: H3 1-13, peptide modifications: H3T3ph H3K9me3, binder concentration: 50 nM",0.0613 ± 0.011
same,peptide microarray binding signal,"[1]; peptide region: H3 1-13, peptide modifications: H3T3ph H3K9me3, binder concentration: 500 nM",0.122 ± 0.03
same,peptide microarray binding signal,"[2]; peptide region: H3 1-13, peptide modifications: H3T3ph H3K9me3, binder concentration: 10 nM",0.0186 ± 0.0018
same,peptide microarray binding signal,"[2]; peptide region: H3 1-13, peptide modifications: H3T3ph H3K9me3, binder concentration: 100 nM",0.0397 ± 0.0029
same,peptide microarray binding signal,[3]; [5],0.122 ± 0.066
same,peptide microarray binding signal,[3]; [6],0.0819 ± 0.021
same,peptide microarray binding signal,[4]; [5],0.459 ± 0.036
same,peptide microarray binding signal,[4]; [6],0.387 ± 0.046
QTARKSTGGKAPR [H3 5-17 Q T A R Kac S T G G Kme A P R],peptide microarray binding signal,"[1]; peptide region: H3 5-17, peptide modifications: H3K9ac H3K14me1, binder concentration: 50 nM",0.00746 ± 0.00018
same,peptide microarray binding signal,"[1]; peptide region: H3 5-17, peptide modifications: H3K9ac H3K14me1, binder concentration: 500 nM",0.024 ± 0.0017
same,peptide microarray binding signal,"[2]; peptide region: H3 5-17, peptide modifications: H3K9ac H3K14me1, binder concentration: 10 nM",0.023 ± 0.0062
same,peptide microarray binding signal,"[2]; peptide region: H3 5-17, peptide modifications: H3K9ac H3K14me1, binder concentration: 100 nM",0.0497 ± 0.004
same,peptide microarray binding signal,[3]; [7],0.00345 ± 0.00048
same,peptide microarray binding signal,[3]; [8],0.00205 ± 3.8e-05
same,peptide microarray binding signal,[4]; [7],0.0192 ± 0.002
same,peptide microarray binding signal,[4]; [8],0.00882 ± 0.00058
ARTKQTARKSTGG [H3 1-13 A R Tph Kme3 Q T A R K S T G G],peptide microarray binding signal,"[1]; peptide region: H3 1-13, peptide modifications: H3T3ph H3K4me3, binder concentration: 50 nM",0.00583 ± 0.0002
same,peptide microarray binding signal,"[1]; peptide region: H3 1-13, peptide modifications: H3T3ph H3K4me3, binder concentration: 500 nM",0.0119 ± 0.00039
same,peptide microarray binding signal,"[2]; peptide region: H3 1-13, peptide modifications: H3T3ph H3K4me3, binder concentration: 10 nM",0.0508 ± 0.0034
same,peptide microarray binding signal,"[2]; peptide region: H3 1-13, peptide modifications: H3T3ph H3K4me3, binder concentration: 100 nM",0.103 ± 0.049
same,peptide microarray binding signal,[3]; [9],0.277 ± 0.065
same,peptide microarray binding signal,[3]; [10],0.724 ± 0.2
same,peptide microarray binding signal,[4]; [9],0.055 ± 0.0067
same,peptide microarray binding signal,[4]; [10],0.017 ± 0.00063
ARTKQTARKSTGG [H3 1-13 A R Tph K Q T A R Kme S T G G],peptide microarray binding signal,"[1]; peptide region: H3 1-13, peptide modifications: H3T3ph H3K9me1, binder concentration: 50 nM",0.00815 ± 8.5e-05
same,peptide microarray binding signal,"[1]; peptide region: H3 1-13, peptide modifications: H3T3ph H3K9me1, binder concentration: 500 nM",0.0174 ± 0.0014
same,peptide microarray binding signal,"[2]; peptide region: H3 1-13, peptide modifications: H3T3ph H3K9me1, binder concentration: 10 nM",0.0307 ± 0.0023
same,peptide microarray binding signal,"[2]; peptide region: H3 1-13, peptide modifications: H3T3ph H3K9me1, binder concentration: 100 nM",0.0507 ± 0.004
same,peptide microarray binding signal,[3]; [11],0.00859 ± 0.0018
same,peptide microarray binding signal,[3]; [12],0.0167 ± 0.0032
same,peptide microarray binding signal,[4]; [11],0.00692 ± 0.00099
same,peptide microarray binding signal,[4]; [12],0.0053 ± 0.00068
ARTKQTARKSTGG [H3 1-13 A R T K Q Tph A R Kme3 S T G G],peptide microarray binding signal,"[1]; peptide region: H3 1-13, peptide modifications: H3T6ph H3K9me3, binder concentration: 50 nM",0.007335 ± 6.2e-05
same,peptide microarray binding signal,"[1]; peptide region: H3 1-13, peptide modifications: H3T6ph H3K9me3, binder concentration: 500 nM",0.01343 ± 9.1e-05
same,peptide microarray binding signal,"[2]; peptide region: H3 1-13, peptide modifications: H3T6ph H3K9me3, binder concentration: 10 nM",0.0229 ± 0.0005
same,peptide microarray binding signal,"[2]; peptide region: H3 1-13, peptide modifications: H3T6ph H3K9me3, binder concentration: 100 nM",0.0339 ± 0.003
same,peptide microarray binding signal,[3]; [13],0.0494 ± 0.0093
same,peptide microarray binding signal,[3]; [14],0.0422 ± 0.0078
same,peptide microarray binding signal,[4]; [13],0.269 ± 0.024
same,peptide microarray binding signal,[4]; [14],0.17 ± 0.021
ARTKQTARKSTGG [H3 1-13 A R T K Q Tph A R Kme S T G G],peptide microarray binding signal,"[1]; peptide region: H3 1-13, peptide modifications: H3T6ph H3K9me1, binder concentration: 50 nM",0.00721 ± 0.00059
same,peptide microarray binding signal,"[1]; peptide region: H3 1-13, peptide modifications: H3T6ph H3K9me1, binder concentration: 500 nM",0.0115 ± 0.00096
same,peptide microarray binding signal,"[2]; peptide region: H3 1-13, peptide modifications: H3T6ph H3K9me1, binder concentration: 10 nM",0.0206 ± 0.0028
same,peptide microarray binding signal,"[2]; peptide region: H3 1-13, peptide modifications: H3T6ph H3K9me1, binder concentration: 100 nM",0.0319 ± 0.0032
same,peptide microarray binding signal,[3]; [15],0.00568 ± 0.0013
same,peptide microarray binding signal,[3]; [16],0.0686 ± 0.046
same,peptide microarray binding signal,[4]; [15],0.00584 ± 0.00057
same,peptide microarray binding signal,[4]; [16],0.00582 ± 0.00014
QTARKSTGGKAPR [H3 5-17 Q T A R Kac S T G G Kme2 A P R],peptide microarray binding signal,"[1]; peptide region: H3 5-17, peptide modifications: H3K9ac H3K14me2, binder concentration: 50 nM",0.00746 ± 0.00033
same,peptide microarray binding signal,"[1]; peptide region: H3 5-17, peptide modifications: H3K9ac H3K14me2, binder concentration: 500 nM",0.0201 ± 0.0018
same,peptide microarray binding signal,"[2]; peptide region: H3 5-17, peptide modifications: H3K9ac H3K14me2, binder concentration: 10 nM",0.0147 ± 0.0015
same,peptide microarray binding signal,"[2]; peptide region: H3 5-17, peptide modifications: H3K9ac H3K14me2, binder concentration: 100 nM",0.0485 ± 0.015
same,peptide microarray binding signal,[3]; [17],0.0108 ± 0.00077
same,peptide microarray binding signal,[3]; [18],0.00468 ± 0.00039
same,peptide microarray binding signal,[4]; [17],0.0189 ± 0.00074
same,peptide microarray binding signal,[4]; [18],0.406 ± 0.064
ARTKQTARKSTGG [H3 1-13 A R T K Q Tph A Rme K S T G G],peptide microarray binding signal,"[1]; peptide region: H3 1-13, peptide modifications: H3T6ph H3R8me1, binder concentration: 50 nM",0.00476 ± 9.2e-05
same,peptide microarray binding signal,"[1]; peptide region: H3 1-13, peptide modifications: H3T6ph H3R8me1, binder concentration: 500 nM",0.022 ± 0.0012
same,peptide microarray binding signal,"[2]; peptide region: H3 1-13, peptide modifications: H3T6ph H3R8me1, binder concentration: 10 nM",0.00507 ± 0.0011
same,peptide microarray binding signal,"[2]; peptide region: H3 1-13, peptide modifications: H3T6ph H3R8me1, binder concentration: 100 nM",0.0331 ± 0.012
same,peptide microarray binding signal,[3]; [19],0.00111 ± 7.2e-05
same,peptide microarray binding signal,[3]; [20],0.00148 ± 0.0001
same,peptide microarray binding signal,[4]; [19],0.00234 ± 0.00042
same,peptide microarray binding signal,[4]; [20],0.00213 ± 7.1e-05
ARTKQTARKSTGG [H3 1-13 A R T K Q Tph A Rme2s K S T G G],peptide microarray binding signal,"[1]; peptide region: H3 1-13, peptide modifications: H3T6ph H3R8me2s, binder concentration: 50 nM",0.0201 ± 0.0019
same,peptide microarray binding signal,"[1]; peptide region: H3 1-13, peptide modifications: H3T6ph H3R8me2s, binder concentration: 500 nM",0.0152 ± 0.0026
same,peptide microarray binding signal,"[2]; peptide region: H3 1-13, peptide modifications: H3T6ph H3R8me2s, binder concentration: 10 nM",0.0119 ± 0.00043
same,peptide microarray binding signal,"[2]; peptide region: H3 1-13, peptide modifications: H3T6ph H3R8me2s, binder concentration: 100 nM",0.0145 ± 0.00066
same,peptide microarray binding signal,[3]; [21],0.00287 ± 9.2e-05
same,peptide microarray binding signal,[3]; [22],0.000571
same,peptide microarray binding signal,[4]; [21],0.0029 ± 6.7e-05
same,peptide microarray binding signal,[4]; [22],0.00646 ± 0.0018
QTARKSTGGKAPR [H3 5-17 Q T A R Kac S T G G Kac A P R],peptide microarray binding signal,"[1]; peptide region: H3 5-17, peptide modifications: H3K9ac H3K14ac, binder concentration: 50 nM",0.0318 ± 0.0049
same,peptide microarray binding signal,"[1]; peptide region: H3 5-17, peptide modifications: H3K9ac H3K14ac, binder concentration: 500 nM",0.0984 ± 0.027
same,peptide microarray binding signal,"[2]; peptide region: H3 5-17, peptide modifications: H3K9ac H3K14ac, binder concentration: 10 nM",0.0862 ± 0.034
same,peptide microarray binding signal,"[2]; peptide region: H3 5-17, peptide modifications: H3K9ac H3K14ac, binder concentration: 100 nM",0.048 ± 0.023
same,peptide microarray binding signal,[3]; [23],0.0141 ± 0.0045
same,peptide microarray binding signal,[3]; [24],0.0234 ± 0.0064
same,peptide microarray binding signal,[4]; [23],0.03 ± 0.0085
same,peptide microarray binding signal,[4]; [24],0.0332 ± 0.014
